Only some compounds are listed: those with a hit (about 6.9% of all), similar ones and a draw of the others.
Cy5 interf NS3h – counter-screen for HCV NS3 helicase inhibitors: fluorescence interference | Cy5-dT15 DNA with NS3h; actives lie on both sides; signal over control mean, under 1 quenches | fluorescence interference ratio at 100 µM | 6% of 16,000 active | AID 720488;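 active means compound fluorescence over control fluorescence at most 0.8, a quencher, or at least a set upper limit, an enhancer; inactive means ratio between 0.8 and the set upper limit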
NS3h inh CB – blocks HCV NS3 helicase binding to DNA; NS3h Cy5-dT15 DNA binding, fluorescence polarization; inhibition, % at 100 µM; 1.6% of 16,000 active; AID 687043;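 active means inhibition above the average over every tested compound plus 3 SD, cut at about 40% in these data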
A number is an active result.

How did CCc1ccc(OCC(=O)Nc2nc(-c3ccccc3)cs2)cc1 do in these assays?
Cy5 interf NS3h: inactive; NS3h inh CB: inactive

What do the screens show for `CCOc1ccc(C2=C/C(=C/c3cccs3)C(=O)O2)cc1`?
Cy5 interf NS3h: inactive; NS3h inh CB: 43.8

How did c1coc(CN2CCN(Cc3ccc4ccccc4c3)CC2)c1 do in these assays?
Cy5 interf NS3h: inactive; NS3h inh CB: inactive

How did CCOc1ccc(NC(=S)NC(=O)/C=C/c2ccc(OC)c(OC)c2)c([N+](=O)[O-])c1 do in these assays?
Cy5 interf NS3h: 0.8; NS3h inh CB: inactive

How did Cc1ccc2oc(-c3cccc(N)c3C)nc2c1 do in these assays?
Cy5 interf NS3h: 0.56; NS3h inh CB: inactive

What do the screens show for `CC(=O)c1ccc(N2CCC(C)CC2)c(F)c1`?
Cy5 interf NS3h: inactive; NS3h inh CB: inactive

How did COc1cc(OC)cc(C(=O)O/N=C(/c2ccncc2)c2ccc([N+](=O)[O-])cc2)c1 do in these assays?
Cy5 interf NS3h: 0.607; NS3h inh CB: inactive

How did COc1cc(C=C2C(=O)N(C)C(=O)N(C)C2=O)ccc1Oc1ccc([N+](=O)[O-])cn1 do in these assays?
Cy5 interf NS3h: 0.79; NS3h inh CB: inactive

How did Cn1cnc2cc(Nc3nnc(-c4ccc(Cl)cc4)c4ccccc34)ccc21 do in these assays?
Cy5 interf NS3h: 0.7; NS3h inh CB: inactive

How did Cc1cccc(C(=O)Nc2cc(-c3ccc(F)cc3)[nH]n2)c1 do in these assays?
Cy5 interf NS3h: inactive; NS3h inh CB: inactive

How did CCN(CC)c1ccc(NC(=O)c2cccc(OC)c2)cc1 do in these assays?
Cy5 interf NS3h: inactive; NS3h inh CB: inactive

How did CN(C)/C=C/C=C1\CC(=O)N(c2ccccc2)C1=O do in these assays?
Cy5 interf NS3h: inactive; NS3h inh CB: inactive

Results for O=C1/C(=C/c2ccc(I)o2)SC(=S)N1Cc1ccccc1 ?
Cy5 interf NS3h: 0.66; NS3h inh CB: inactive

What do the screens show for `Cc1ccc(N2C(=O)C3C4C=CC(C5CC45)C3C2=O)cc1Cl` (stereo unspecified)?
Cy5 interf NS3h: inactive; NS3h inh CB: inactive

What do the screens show for `COc1ccccc1/C=C/C(=O)c1c(-c2ccccc2Cl)c2cc(Br)ccc2[nH]c1=O`?
Cy5 interf NS3h: inactive; NS3h inh CB: inactive

How did COc1cccc(N2C(=O)C(=O)C(=C(O)c3ccccc3)C2c2ccc(Cl)cc2)c1 (stereo unspecified) do in these assays?
Cy5 interf NS3h: inactive; NS3h inh CB: inactive

How did CCCN(CCC)C(=O)c1ccccc1NC(=O)c1ccccc1Cl do in these assays?
Cy5 interf NS3h: inactive; NS3h inh CB: inactive

What do the screens show for `Cc1ccc(NC(=O)C(C)Sc2ccc(Cl)cc2)cc1` (stereo unspecified)?
Cy5 interf NS3h: inactive; NS3h inh CB: inactive

What do the screens show for `O=C(COc1ccccc1)Nc1ccncc1`?
Cy5 interf NS3h: inactive; NS3h inh CB: inactive

How did Cc1ccccc1NC(=O)C(=O)NCCO do in these assays?
Cy5 interf NS3h: inactive; NS3h inh CB: inactive

What do the screens show for `CCN1C(=O)/C(=C\c2cccc(OCCOc3cccc(OC)c3)c2)SC1=S`?
Cy5 interf NS3h: inactive; NS3h inh CB: inactive

What do the screens show for `COC(=O)C(C)Oc1ccc2c3c(c(=O)oc2c1)CCC3` (stereo unspecified)?
Cy5 interf NS3h: inactive; NS3h inh CB: inactive

What do the screens show for `Cc1cc(NC(=O)c2ccc(Cl)c([N+](=O)[O-])c2)ccc1Br`?
Cy5 interf NS3h: inactive; NS3h inh CB: inactive

How did C=CCc1c(C)nc2cc(-c3cccc(F)c3)[nH]n2c1=O do in these assays?
Cy5 interf NS3h: 1.2; NS3h inh CB: inactive

Results for CCN(CC)C(=O)CN(c1cc(Cl)ccc1OC)S(=O)(=O)c1ccc(C)c([N+](=O)[O-])c1 ?
Cy5 interf NS3h: inactive; NS3h inh CB: inactive

What do the screens show for `O=C(O)C1C2C=CC(C3CC23)C1C(=O)Nc1ccc(F)cc1` (stereo unspecified)?
Cy5 interf NS3h: 0.69; NS3h inh CB: inactive

How did COc1ccc(/C=C/C(=O)N2CCCCCC2)cc1Br do in these assays?
Cy5 interf NS3h: inactive; NS3h inh CB: inactive

How did CCC(C)c1ccc(OCCOc2ccc(C=C3C(=O)NC(=S)NC3=O)cc2OC)cc1 (stereo unspecified) do in these assays?
Cy5 interf NS3h: inactive; NS3h inh CB: inactive

What do the screens show for `O=C1C2C3C=CC(C3)C2C(=O)N1c1cccc(Oc2cccc(Oc3cccc(N4C(=O)C5C6C=CC(C6)C5C4=O)c3)c2)c1` (stereo unspecified)?
Cy5 interf NS3h: inactive; NS3h inh CB: inactive

How did Cc1cccc(-c2n[nH]c(=S)n2-c2ccccc2)c1 do in these assays?
Cy5 interf NS3h: inactive; NS3h inh CB: inactive

Results for COCCNC(=S)Nc1ccc(OC)cc1 ?
Cy5 interf NS3h: 0.768; NS3h inh CB: inactive

How did COc1cc(NC(=O)c2ccccc2)c(Cl)cc1NC(=O)c1ccc(Cl)c(Cl)c1 do in these assays?
Cy5 interf NS3h: inactive; NS3h inh CB: inactive

Results for CCOc1ccc(S(=O)(=O)N(CC(=O)Nc2ccc(C)cc2)c2ccc(C)cc2)cc1 ?
Cy5 interf NS3h: inactive; NS3h inh CB: inactive

Results for O=C(Nc1ccc(NC(=O)c2ccc(-c3ccc([N+](=O)[O-])cc3)o2)cc1)c1ccco1 ?
Cy5 interf NS3h: 0.674; NS3h inh CB: inactive

High-throughput results deposited in PubChem BioAssay by Milwaukee Institute for Drug Discovery.
